Compounds without any hit were thinned out: in the full panel of roughly 79,000, 15% have a hit. Calls of active or inactive are those of the source. Rule as the data show it: active = growth inhibition above about 70%; inactive = the rest.
Columns and labels:
[1] = NCI Yeast Anticancer Drug Screen. Data for the rad52 strain (AID 147);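 also: 0% = growth of vehicle-treated control cultures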; settings: S. cerevisiae rad52 mutant growth inhibition, stronger effect = higher value
How it was run: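 DNA repair-defective yeast; compound exposure; growth scored against vehicle controls.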

[2] = NCI Yeast Anticancer Drug Screen. Data for the wt1 strain (AID 149);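 also: 0% = growth of vehicle-treated wt1 cultures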; settings: S. cerevisiae wt1 strain (SPY 50644) growth inhibition, stronger effect = higher value
How it was run: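 Using yeast strain wt1, compound-induced growth inhibition was determined against vehicle-treated cultures.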

[3] = NCI Yeast Anticancer Drug Screen. Data for the rad50EPP+ strain (AID 151);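 also: 0% = growth of vehicle-treated control cultures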; settings: S. cerevisiae rad50 mutant strain, stronger effect = higher value
How it was run: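 rad50EPP+ yeast treated with test compounds. Readout: growth vs vehicle control.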

[4] = NCI Yeast Anticancer Drug Screen. Data for the mgt1 strain (AID 153); settings: S. cerevisiae mgt1 mutant growth inhibition, stronger effect = higher value
How it was run: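 Growth inhibition relative to vehicle controls was scored for the mgt1 yeast strain after compound exposure.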

[5] = NCI Yeast Anticancer Drug Screen. Data for the rad50 strain (AID 155);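 also: 0% = growth of vehicle-only cultures of the same strain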; settings: S. cerevisiae rad50 strain growth inhibition, stronger effect = higher value
How it was run: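 Relative growth inhibition (compound vs vehicle) was measured in yeast with a defined repair-gene alteration.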

[6] = NCI Yeast Anticancer Drug Screen. Data for the mec2-1 strain (AID 157); settings: S. cerevisiae mec2-1 strain, stronger effect = higher value
How it was run: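 Growth inhibition is read against vehicle-treated controls after compound exposure of the mec2-1 yeast strain, which is defective in DNA damage repair or cell cycle control.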

[7] = NCI Yeast Anticancer Drug Screen. Data for the rad14 strain (AID 159);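 also: 0% = growth of vehicle-treated control cultures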; settings: S. cerevisiae rad14 strain growth inhibition, stronger effect = higher value
How it was run: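 Screen for anticancer potential: a yeast strain altered in DNA damage repair is grown with compound, and reduced growth is quantified against vehicle controls.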

[8] = NCI Yeast Anticancer Drug Screen. Data for the sgs1 mgt1 strain (AID 161);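 also: 0% = growth of cultures given vehicle only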; settings: S. cerevisiae sgs1 mgt1 strain, stronger effect = higher value
How it was run: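 Compounds are added to genetically altered yeast, and growth is compared with cultures given vehicle alone to give percent inhibition.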

[9] = NCI Yeast Anticancer Drug Screen. Data for the CLN2oe strain (AID 163);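 also: 0% = growth of vehicle-only control cultures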; settings: S. cerevisiae CLN2oe strain, stronger effect = higher value
How it was run: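 Compound-treated yeast; growth vs vehicle ctrl = % inhibition. Genetically altered strain (cell-cycle control).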

[10] = NCI Yeast Anticancer Drug Screen. Data for the cln2 rad14 strain (AID 165);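 also: 0% = growth equal to vehicle treated cultures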; settings: S. cerevisiae cln2 rad14 strain, stronger effect = higher value
How it was run: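 Growth inhibition, relative to vehicle-treated controls, is the read-out. The test organism is a yeast strain with defined genetic alterations, cln2 rad14.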

[11] = NCI Yeast Anticancer Drug Screen. Data for the bub3 strain (AID 167); settings: S. cerevisiae bub3 mutant strain, stronger effect = higher value
How it was run: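 Screening used yeast with an engineered genetic alteration affecting cell cycle control. Compound-exposed cultures were compared with vehicle cultures, and reduced growth was taken as inhibition.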

[12] = NCI Yeast Anticancer Drug Screen. Data for the wt2 strain (AID 169);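 also: 0% = growth of vehicle-treated yeast cultures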; settings: S. cerevisiae wt2 strain growth inhibition, stronger effect = higher value
How it was run: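 Compound exposure of yeast; growth compared with vehicle controls; inhibition reported.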

[13] = NCI Yeast Anticancer Drug Screen. Data for the mlh1 strain (AID 171);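 also: 0% = growth of vehicle-treated control cultures of the same strain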; settings: S. cerevisiae mlh1 strain growth inhibition, stronger effect = higher value
How it was run: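 Compounds are applied to a genetically altered yeast strain, and its growth is compared with that of vehicle-treated cultures to give percent inhibition.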

[14] = NCI Yeast Anticancer Drug Screen. Data for the sgs1 strain (AID 173);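 also: 0% = growth of vehicle-only control cultures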; settings: S. cerevisiae sgs1 mutant, stronger effect = higher value
How it was run: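 Compounds applied to genetically altered yeast; growth compared with vehicle-treated cultures to give % inhibition.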

[15] = NCI Yeast Anticancer Drug Screen. Data for the mlh1 rad18 strain (AID 175); settings: S. cerevisiae mlh1 rad18 strain growth inhibition, stronger effect = higher value
How it was run: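 Cells of a genetically altered yeast strain, deficient in DNA damage repair, were treated with compound. Their growth was then compared with that of vehicle-treated cultures to give inhibition.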

[16] = NCI Yeast Anticancer Drug Screen. Data for the rad18 strain (AID 177); settings: S. cerevisiae rad18 mutant growth inhibition, stronger effect = higher value
How it was run: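 Compounds are applied to a repair-deficient yeast strain, and growth is compared with that of vehicle-treated cultures to give percent inhibition.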

[17] = at 5.0 µM (retest, dose inferred, filed as 0.5)
[18] = at 50.0 µM (retest, dose inferred, filed as 5.0)

Measured: growth inhibition

O=[N+]([O-])c1ccc(N/N=C/Cc2ccccc2)c([N+](=O)[O-])c1
active: [11]; [18] 74%
inactive: [1]; at 1.2 µM -3% | [1]; at 3.7 µM -4% | [1]; at 11.0 µM -2% | [1]; at 33.0 µM 2% | [1]; at 100.0 µM 2% | [2]; at 1.2 µM -1% | [2]; at 3.7 µM -2% | [2]; at 11.0 µM -3% | [2]; at 33.0 µM -6% | [2]; at 100.0 µM -12% | [3]; at 1.2 µM -2% | [3]; at 3.7 µM 10% | [3]; at 11.0 µM 24% | [3]; at 33.0 µM 46% | [3]; at 100.0 µM 57% | [4]; at 1.2 µM -2% | [4]; at 3.7 µM 1% | [4]; at 11.0 µM -1% | [4]; at 33.0 µM -2% | [4]; at 100.0 µM 13% | [5]; at 1.2 µM 0% | [5]; at 3.7 µM -2% | [5]; [17] 5% | [5]; at 11.0 µM 4% | [5]; at 33.0 µM 8% | [5]; [18] 20% | [5]; at 50.0 µM -3.75% | [5]; at 100.0 µM -2% | [6]; at 1.2 µM -4% | [6]; at 3.7 µM -1% | [6]; [17] 1% | [6]; at 11.0 µM 2% | [6]; at 33.0 µM 6% | [6]; [18] 12% | [6]; at 50.0 µM 30.8% | [6]; at 100.0 µM 4% | [7]; at 1.2 µM -5% | [7]; at 3.7 µM -2% | [7]; at 11.0 µM 2% | [7]; at 33.0 µM 7% | [7]; at 100.0 µM 3% | [8]; [17] 3% | [8]; [18] 45% | [8]; at 50.0 µM 25% | [9]; at 1.2 µM -3% | [9]; at 3.7 µM 1% | [9]; at 11.0 µM 4% | [9]; at 33.0 µM 0% | [9]; at 100.0 µM -1% | [10]; [17] 7% | [10]; [18] -3% | [10]; at 50.0 µM -7.05% | [11]; at 1.2 µM 2% | [11]; at 3.7 µM 2% | [11]; [17] 9% | [11]; at 11.0 µM 12% | [11]; at 33.0 µM 27% | [11]; at 50.0 µM 67.2% | [11]; at 100.0 µM 39% | [12]; at 1.2 µM 4% | [12]; at 3.7 µM 5% | [12]; at 11.0 µM 5% | [12]; at 33.0 µM 6% | [12]; at 100.0 µM 5% | [13]; at 1.2 µM -4% | [13]; at 3.7 µM -5% | [13]; at 11.0 µM 0% | [13]; at 33.0 µM 6% | [13]; at 100.0 µM 11% | [14]; at 1.2 µM -4% | [14]; at 3.7 µM -1% | [14]; at 11.0 µM 2% | [14]; at 33.0 µM 9% | [14]; at 100.0 µM 22% | [15]; [17] 1% | [15]; [18] 29% | [15]; at 50.0 µM 12.1% | [16]; at 1.2 µM -2% | [16]; at 3.7 µM 3% | [16]; at 11.0 µM 11% | [16]; at 33.0 µM 17% | [16]; at 100.0 µM 21%

O=c1nc2n(Cc3ccccc3)c3ccccc3nc-2c(=O)[nH]1
inactive: [1]; at 1.2 µM 0% | [1]; at 3.7 µM 2% | [1]; at 11.0 µM 6% | [1]; at 33.0 µM 4% | [1]; at 100.0 µM 4% | [2]; at 1.2 µM -1% | [2]; at 3.7 µM 4% | [2]; at 11.0 µM 2% | [2]; at 33.0 µM 2% | [2]; at 100.0 µM 3% | [3]; at 1.2 µM 7% | [3]; at 3.7 µM 30% | [4]; at 1.2 µM -5% | [4]; at 3.7 µM 5% | [5]; at 1.2 µM -2% | [5]; at 3.7 µM -1% | [5]; [17] -15% | [5]; at 11.0 µM 2% | [5]; at 33.0 µM -1% | [5]; [18] 13% | [5]; at 50.0 µM 26.1% | [5]; at 100.0 µM 1% | [6]; at 1.2 µM -2% | [6]; at 3.7 µM 3% | [6]; [17] -2% | [6]; at 11.0 µM 5% | [6]; at 33.0 µM 6% | [6]; [18] -5% | [6]; at 50.0 µM 37.9% | [6]; at 100.0 µM 12% | [7]; at 1.2 µM 0% | [7]; at 3.7 µM 3% | [7]; at 11.0 µM 5% | [7]; at 33.0 µM 1% | [7]; at 100.0 µM 1% | [8]; [17] 39% | [9]; at 1.2 µM -12% | [9]; at 3.7 µM -7% | [9]; at 11.0 µM 3% | [9]; at 33.0 µM 5% | [9]; at 100.0 µM 0% | [10]; [17] 6% | [10]; [18] 22% | [10]; at 50.0 µM 28.2% | [11]; at 1.2 µM -3% | [11]; at 3.7 µM -6% | [11]; [17] 19% | [11]; at 11.0 µM -3% | [11]; at 33.0 µM -6% | [11]; [18] 1% | [11]; at 50.0 µM 11.4% | [11]; at 100.0 µM -8% | [12]; at 1.2 µM -2% | [12]; at 3.7 µM 3% | [12]; at 11.0 µM 67% | [13]; at 1.2 µM -3% | [13]; at 3.7 µM 3% | [13]; at 11.0 µM 65% | [14]; at 1.2 µM -2% | [14]; at 3.7 µM 11% | [15]; [17] 37% | [15]; [18] 39% | [15]; at 50.0 µM 26.6% | [16]; at 1.2 µM 0% | [16]; at 3.7 µM 1% | [16]; at 11.0 µM 4% | [16]; at 33.0 µM 9% | [16]; at 100.0 µM 9%
active: [3]; at 11.0 µM 74% | [3]; at 33.0 µM 92% | [3]; at 100.0 µM 97% | [4]; at 11.0 µM 74% | [4]; at 33.0 µM 94% | [4]; at 100.0 µM 96% | [8]; [18] 96% | [8]; at 50.0 µM 97.2% | [12]; at 33.0 µM 93% | [12]; at 100.0 µM 96% | [13]; at 33.0 µM 93% | [13]; at 100.0 µM 97% | [14]; at 11.0 µM 74% | [14]; at 33.0 µM 94% | [14]; at 100.0 µM 97%

CN(CCN(C)Cc1ccccc1)Cc1ccccc1
inactive: [1]; at 1.2 µM -5% | [1]; at 3.7 µM 8% | [1]; at 11.0 µM -4% | [1]; at 33.0 µM 19% | [1]; at 100.0 µM 2% | [2]; at 1.2 µM -16% | [2]; at 3.7 µM -9% | [2]; at 11.0 µM -12% | [2]; at 33.0 µM 0% | [2]; at 100.0 µM 14% | [3]; at 1.2 µM -13% | [3]; at 3.7 µM -3% | [3]; at 11.0 µM -4% | [3]; at 33.0 µM -22% | [3]; at 100.0 µM -40% | [4]; at 1.2 µM -13% | [4]; at 3.7 µM -4% | [4]; at 11.0 µM 14% | [4]; at 33.0 µM 11% | [4]; at 100.0 µM 58% | [5]; at 1.2 µM -18% | [5]; at 3.7 µM -12% | [5]; [17] 40% | [5]; at 11.0 µM -5% | [5]; at 33.0 µM 9% | [5]; at 50.0 µM 24.5% | [5]; at 100.0 µM 6% | [6]; at 1.2 µM -33% | [6]; at 3.7 µM -19% | [6]; [17] 45% | [6]; at 11.0 µM -25% | [6]; at 33.0 µM -6% | [6]; at 50.0 µM 12.9% | [6]; at 100.0 µM 2% | [7]; at 1.2 µM 5% | [7]; at 3.7 µM 18% | [7]; at 11.0 µM 18% | [7]; at 33.0 µM 43% | [7]; at 100.0 µM 68% | [8]; [17] -1% | [8]; [18] 57% | [8]; at 50.0 µM 51.3% | [9]; at 1.2 µM -12% | [9]; at 3.7 µM -5% | [9]; at 11.0 µM 5% | [9]; at 33.0 µM 18% | [9]; at 100.0 µM 44% | [10]; [17] 16% | [10]; [18] 38% | [10]; at 50.0 µM 31.1% | [11]; at 1.2 µM -31% | [11]; at 3.7 µM -15% | [11]; [17] 14% | [11]; at 11.0 µM -13% | [11]; at 33.0 µM 9% | [11]; [18] 39% | [11]; at 50.0 µM 60.5% | [11]; at 100.0 µM 3%
active: [5]; [18] 79% | [6]; [18] 81%

From PubChem BioAssay (NCI)
